Screening data as filed in PubChem BioAssay.
Only some compounds are listed: those with a hit (about 1.8% of all), similar ones and a draw of the others.
CCHF vOTU inh-1: blocks the CCHF virus ovarian tumor domain protease; CCHFV vOTU protease, Pep-AMC fluorescence; AID 651958; inhibition, % at 11.5 µM; hit rate 0.55% among 370,000; also: 0% = vehicle wells with enzyme and 100% = no enzyme wells
DUSP3 inh: DUSP3 (human) phosphatase inhibition | recombinant VHR phosphatase, pNPP absorbance | inhibition, % at 13.3 µM | hit rate 0.52% among 290,000 | AID 1654; in the data active = inhibition above about 50%
Target sequence (P51452 whole entry, looked up): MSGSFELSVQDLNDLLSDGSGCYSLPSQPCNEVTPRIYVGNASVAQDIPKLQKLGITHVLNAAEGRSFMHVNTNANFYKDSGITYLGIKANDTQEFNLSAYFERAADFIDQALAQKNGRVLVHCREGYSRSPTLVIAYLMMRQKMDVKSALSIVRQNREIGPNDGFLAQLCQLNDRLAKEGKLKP
Vc quorum ag: inducers of Vibrio cholerae quorum light production without autoinducers. hit rate 0.16% among 350,000. activation, % at 18.7 µM. V. cholerae BH1578 lux reporter, luminescence, 6 h; in the data active = activation mostly above about 9.7%, no sharp cut-off
Y pestis TopoI: Y. pestis Topo-I inhibition via cleavage products | Y. pestis Topo-I cleavage product accumulation, plate reader | activity, % at 10 µM | hit rate 0.064% among 360,000 | AID 504884; in the data active = activity above about 50%, passing the limit was not always enough
MazF activator: activators of E. coli MazEF toxin-antitoxin RNase; AID 504720; FAM/BHQ RNA-DNA oligo cleavage fluorescence, 5 h; hit rate 0.32% among 350,000; activation, % at 20 µM; P0AE70; in the data active = activation above about 50%
Target sequence (P0AE70 whole entry, looked up): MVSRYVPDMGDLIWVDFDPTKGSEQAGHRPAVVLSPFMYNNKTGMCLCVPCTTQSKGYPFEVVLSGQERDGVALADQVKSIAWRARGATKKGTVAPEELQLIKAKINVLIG
PrPC TRFRET: inhibitors of human cell surface prion protein PrPC; hit rate 0.43% among 370,000; TR-FRET read-out; inhibition, % at 13.8 µM; P04156; in the data active = inhibition above about 24%; also: 0% = median of the test wells and 100% = reference compound wells
CCHF vOTU inh-2: confirmation of CCHF virus vOTU protease inhibitors | shares compounds with CCHF vOTU inh-1 | Recombinant CCHFV vOTU, Pep-AMC fluorescence | inhibition, % at 11.5 µM | hit rate 17% among 1,900
* marks the source's active call; other numbers are inactive results; i = inactive; / = no result given; ! = not confirmed by another sample. Rule as the data show it, unless noted: active = inhibition above about 30%; inactive = the rest.

SMILES	CCHF vOTU inh-1	DUSP3 inh	Vc quorum ag	Y pestis TopoI	MazF activator	PrPC TRFRET	CCHF vOTU inh-2
COc1ccc(N2C(=O)C3C4C=CC(CC4)C3C2=O)c([N+](=O)[O-])c1 (centres undefined)	-2.7	18.9	i	0.9	6.2	-10.0	/
CC(C)(C)c1ccccc1NC(=O)Nc1nc(C(N)Cc2ccc(F)cc2)cs1 (centres undefined)	30.2*	/	i	-1.6	/	4.1	-23.3
CN(CC(=O)Nc1ccccc1Cl)C(=O)COC(=O)c1ccc([N+](=O)[O-])s1	77.7*	/	i	-7.4	-12.3	-37.6	39.2*
CN(C)C=Nc1c(C(=O)c2ccccc2)sc2nccc(N(C)C)c12	29.5*	0.5	-0.3	3.4	5.4	-47.1	-2.1
COC(=O)[C@]12C[C@H](CC(=O)NCCc3ccccc3OC)C(=O)N(CCc3ccc(OC)c(OC)c3)C1=C[C@H](C(C)(C)C)O[C@@H]2C	21.2	/	/	/	/	-9.0	/
S=c1[nH]nc(-c2cc(-c3ccccc3)n[nH]2)n1N=Cc1cccc(OCc2ccccc2)c1	27.6	/	/	/	/	-11.5	/
COc1ccccc1-c1cccc(-c2nc(C(=O)N3CCCCC3)cc3c2[C@H](CCO)N(S(=O)C(C)(C)C)C3)c1 (some centres undefined)	3.2	/	/	/	/	3.3	/
COc1cc2c(cc1OC)CN(CC(=O)Nc1ccc(C)c(C)c1)CC2	-4.5	37.7	i	16.8	-2.8	-2.8	/
CCCCCCN1C[C@H](n2cc(C3CC3)nn2)[C@@H](O)C[C@@H]1c1ccc(C)cc1	38.4*	/	-1.1	31.4	-9.6	-1.9	16.3
CC(C)C[C@@H](CN1CCCC1CN1C(=S)NC[C@@H]1Cc1ccccc1)N1C[C@H](Cc2ccc(O)cc2)N(CCc2ccccc2)C1=S (some centres undefined)	15.3	/	/	/	/	-13.2	/
Cc1ccc(CN2C(=O)C[C@@H](NC(=O)OCC3c4ccccc4-c4ccccc43)C/C=C\C2c2ccc(C)cc2)cc1 (some centres undefined)	32.2*	/	0.4	-3.8	-14.3	-5.2	-8.9
CCOC(=O)c1c(/N=C/c2cc([N+](=O)[O-])ccc2O)sc(C)c1C	30.2*	4.7	-0.1	-0.7	-1.8	-13.1	13.5
Cc1nn(C)c(C(=O)N/N=C/c2ccccc2)c1[N+](=O)[O-]	31.3*	-10.5	i	5.9	10.7	0.4	-13.3
O=C(C1CCCN1S(=O)(=O)c1ccc(Br)s1)N1CCN(c2ccccc2)CC1 (centres undefined)	3.2	/	/	/	/	-2.9	/
COc1ccccc1N1CCN(S(=O)(=O)c2cn(C)c(=O)n(C)c2=O)CC1	3.2	-1.5	-0.1	1.8	4.1	-4.0	/
CCOC(=O)[C@]12CCCC=C1N(Cc1ccc(OC)cc1)C(=O)[C@@H]2CC(=O)NCc1ccccc1	3.4	/	/	/	/	6.3	/
Cc1onc(-c2ccccc2)c1C(=O)N/N=C/c1ccc(O)c([N+](=O)[O-])c1	33.0*	9.2	i	5.5	7.6	-6.4	-11.3
CC(=O)c1ccc(N2CCN(C(=O)c3ccc(OCc4c(C)noc4C)cc3)CC2)cc1	33.9*	43.1	i	22.7	2.6	0.1	4.3
Cn1c(=O)oc2cc(S(=O)(=O)NCc3ccc(Cl)cc3)ccc21	-16.6	-14.4	-7.3	0.0	6.1	8.1	/
COC(=O)C1=C(C)N(Cc2cccc(C(F)(F)F)c2)C(=NCc2cc(OC)c(OC)c(OC)c2)NC1c1ccc(F)cc1 (centres undefined)	22.5	/	/	/	/	6.0	/
COc1ccc(CNc2ccc3cn[nH]c3c2)c(OC)c1OC	39.8*	-1.8	-0.3	-1.6	3.2	-5.7	-18.1
Cc1cc(=O)n2[nH]c(=O)c(N=Nc3ccccc3)c2[nH]1	16.1	36.7	i	0.0	-1.2	-42.8	/
O=C1C(=Cc2cn(-c3ccccc3)nc2-c2ccc(OCc3ccccc3)cc2)SC(=S)N1CCS(=O)(=O)O	30.3*	/	-0.7	21.9	/	-5.8	10.7
CCN(CC)CC1C(=O)N(c2ccc(OC)cc2)C1c1ccccc1 (centres undefined)	-10.5	-5.3	0.4	10.5	9.6	-1.5	/
CCc1c(-c2cccc(F)c2)ncn1CCc1ccccc1OC	29.5*	/	/	/	/	3.3	-4.1
SMILES	CCHF vOTU inh-1	DUSP3 inh	Vc quorum ag	Y pestis TopoI	MazF activator	PrPC TRFRET	CCHF vOTU inh-2
COCCCNc1nc2ccccc2nc1NS(=O)(=O)c1ccc(C)cc1C	-14.4	-10.3	-0.5	14.9	-1.0	16.9	/
CCOC(=O)C1=CCC(c2cc3ccc(OC)cc3n2C(=O)OC(C)(C)C)NC1 (centres undefined)	34.4*	/	/	/	/	-8.5	-5.5
Cc1cc2nc(C)n(CCCNC(=O)Nc3ccc(C#N)cc3)c2cc1C	-7.5	47.0	-0.2	-2.0	8.1	-6.9	/
Cn1nc(-c2ccc(Cl)cc2)nc2c(=O)n(C)c(=O)nc1-2	/	33.8	i	/	/	/	/
Nc1nc(-c2ccccc2)nc2sc3c(c12)CCCC3	30.1*	1.0	-0.2	15.4	5.3	6.9	-17.3
S=C(Nc1ccc(Cl)cc1)Nc1cccc2cnccc12	57.7*	0.1	-2.0	-9.4	7.1	-6.7	88.5*
CCOc1cc(/C=N/Nc2nnc(C)n2N)ccc1OC(C)=O	85.7*	-12.9	-0.9	0.0	3.0	-4.4	-13.0
CC(=O)N1CCN(c2ccc(N)cc2)CC1	38.2*	/	-0.4	5.8	1.1	-21.9	-15.3
O=C(N/N=C/c1c(O)n(CCc2ccccc2)c(=O)[nH]c1=O)c1ccccc1O	32.2*	16.5	0.8	15.7	-18.2	3.1	-7.5
O=C(O)c1ccc(Cl)c(S(=O)(=O)N(Cc2ccccc2)c2ccc(Cl)cc2)c1	31.1*	2.4	-0.5	7.4	-10.9	-0.5	14.1
Nc1c(C(=O)NCCCc2ccccc2)c2nc3ccccc3nc2n1Cc1cccs1	109.2*	27.1	-0.2	5.4	-3.9	5.5	-6.1
Cc1ccccc1-c1cc(=O)c2c(O)cccc2o1	34.9*	10.4	i	13.5	10.6	-1.6	-1.7
CCN(CC)c1ccc(C(=C2C=CC(=[N+](CC)CC)C=C2)c2ccc(N(CC)CC)cc2)cc1	25.6	/	-0.6	-39.9	-2.8	-142.7	/
O=C1Cc2ccccc2C(=O)N1OCc1ccc(Cl)cc1Cl	35.6*	-16.7	-0.6	5.9	-0.4	-1.5	-3.2
C#CCN1CC(N(C)CCCO)CS1(=O)=O (centres undefined)	-6.6	/	/	/	/	0.2	/
CCOC(=O)C1=CCN(S(=O)(=O)c2ccccc2[N+](=O)[O-])C1c1ccc(C)cc1 (centres undefined)	-2.1	/	/	/	/	4.1	/
COC(=O)C1CN(Cc2cn(Cc3ccc(Cl)cc3)nn2)CCS(=O)(=O)N1Cc1ccc(Cl)cc1 (centres undefined)	1.1	/	/	/	/	-7.3	/
Cc1[nH]n(-c2ccccc2)c(=O)c1C(c1cccc([N+](=O)[O-])c1O)c1c(C)[nH]n(-c2ccccc2)c1=O	32.6*	1.5	-0.1	2.5	8.1	-9.9	-16.8
O=C(COC(=O)CSc1ccc([N+](=O)[O-])cc1)NC1CCCCCCC1	11.1	/	i	17.1	0.9	-6.8	/
Cc1oc2c(c1C(=O)O)C(=O)c1ccccc1C2=O	67.5*	5.6	-0.2	7.0	-2.8	-17.4	78.0*
CN1c2ccccc2C(O)=C(C(=S)Nc2ccc(Cl)cc2)S1(=O)=O	30.7*	3.6	-0.3	17.5	-4.2	0.7	6.4
